Records with an inconclusive call do not appear. Entries that show only a call come without a potency. A number with no mark means an inactive call. The source made the active and inactive calls. Unless noted, the call rests on the fitted dose curve; in most records, active means well fitted curve in the direction sought with a large enough effect in the repeat runs; inconclusive means weak or mixed curves; inactive means no such curve, though single readings can be large; an effect the other way counts as inactive or inconclusive.
Experiments:
[1] = qHTS assay to identify small molecule antagonists of the vitamin D receptor (VDR) signaling pathway - cell viability counter screen (AID 743225); further: nearly all actives have a fitted effect of over 50% in size
How it was run: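 In this counter screen, VDR-bla HEK 293T cells receive test compound plus 3 nM final calcitriol for 16 h at 37C. Room-temperature steps of 2 h with the beta-lactamase substrate, then 30 min with CellTiter-Glo, precede the luminescence read.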

[2] = qHTS assay to identify small molecule agonists of the NFkB signaling pathway (AID 1159509; active means well fitted curve in the direction sought with a large enough effect in the signal ratio in the repeat runs, not every such curve was filed as active; the % refers to the signal ratio)
How it was run: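 After overnight attachment, reporter cells received test compounds, DMSO or positive controls and were incubated 5 hr at 37 C. FRET substrate was then added for 1.5 hr at room temperature before dual-emission fluorescence reading.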

[3] = qHTS assay to identify small molecule agonists of the NFkB signaling pathway - cell viability counter screen (AID 1159515; calls by dose curve; further: nearly all actives have a fitted effect of over 55% in size)
How it was run: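 NFkB-bla ME-180 cells, 2,000/well, plated overnight at 37 C; compound added for 5 hr at 37 C. Viability read in the same wells as the bla reporter, by CellTiter-Glo luminescence after 30 min at room temperature.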

[4] = qHTS assay to identify small molecule agonists of the endoplasmic reticulum stress response signaling pathway (AID 1159516; active means well fitted activation curve with a large enough effect in the signal ratio in the repeat runs, not every such curve was filed as active; the % refers to the signal ratio)
How it was run: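 CellSensor ESRE-bla HeLa cells, 1,500 per well, plated overnight, then exposed to compounds for 5 hr at 37 C. Beta-lactamase reporter read with LiveBLAzer B/G FRET substrate after 2 hr at room temperature, 405 nm excitation, 460 and 530 nm emission.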

[5] = qHTS assay to identify small molecule antagonists of the retinoid-related orphan receptor gamma (ROR-gamma) signaling pathway - cell viability counter screen (AID 1159520); further: nearly all actives have a fitted effect of over 50% in size
How it was run: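 Cytotoxicity was read from cellular ATP (CellTiter-Glo luminescence) after 16 hr at 37 C with 1 uM doxycycline induction. The inducer was added 2 hr after compound transfer to Tet-on ROR gamma CHO cells.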

[6] = molecular target: Nuclear receptor ROR-gamma (Homo sapiens) (UniProt P51449); assay: qHTS assay to identify small molecule antagonists of the retinoid-related orphan receptor gamma (ROR-gamma) signaling pathway (AID 1159521;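 further: CHO cells with doxycycline inducible ROR-gamma driving an RORE luciferase reporter; top concentration of the series differs between compounds; nearly all actives have a fitted effect of over 50% in size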)
How it was run: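 Screening format: cell-based luciferase reporter in CHO cells with doxycycline-inducible RORγ. Compound pre-exposure lasts 2 h, doxycycline is 1 uM final, induction runs 16 h at 37 C, and ONE-Glo luminescence is read.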

[7] = qHTS assay to identify small molecule agonists of the AP-1 signaling pathway - cell viability counter screen (AID 1159525; calls by dose curve; further: nearly all actives have a fitted effect of over 55% in size)
How it was run: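 Luminescent ATP readout (Cell Titer Glo, 30 min RT), normalised to DMSO and tetra n-octyl ammonium bromide controls. Cells were ME-180 AP-1-bla in 0.5% dialyzed FBS Opti-MEM, with a 5 h, 37 °C compound exposure.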

[8] = qHTS assay to identify small molecule agonists of the AP-1 signaling pathway (AID 1159526; calls by dose curve)
[9] = molecular target: Retinoic acid receptor RXR-alpha (Homo sapiens) (UniProt P19793); assay: qHTS assay to identify small molecule agonists of the RXR signaling pathway (AID 1159527; calls by dose curve; further: nearly all actives have a fitted effect of over 35% in size)
Sequence of Retinoic acid receptor RXR-alpha (Homo sapiens) (P19793 whole entry, looked up): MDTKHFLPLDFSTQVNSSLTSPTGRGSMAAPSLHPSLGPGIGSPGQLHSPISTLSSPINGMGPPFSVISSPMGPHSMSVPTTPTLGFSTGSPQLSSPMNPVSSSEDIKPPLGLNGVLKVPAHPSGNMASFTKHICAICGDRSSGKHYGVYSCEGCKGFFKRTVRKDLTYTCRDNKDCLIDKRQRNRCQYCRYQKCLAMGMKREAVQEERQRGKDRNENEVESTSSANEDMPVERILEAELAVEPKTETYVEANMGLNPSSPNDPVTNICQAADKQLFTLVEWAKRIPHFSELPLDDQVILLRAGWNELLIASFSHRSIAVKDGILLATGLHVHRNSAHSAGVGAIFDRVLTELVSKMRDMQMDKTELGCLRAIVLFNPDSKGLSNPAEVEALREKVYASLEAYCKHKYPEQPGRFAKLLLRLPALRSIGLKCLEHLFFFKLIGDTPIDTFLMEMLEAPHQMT
How it was run: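 Fluorescence ratio readout (460 vs 530 nm) from GeneBLAzer RXR-alpha HEK 293T cells after 16 hr compound treatment; cells seeded 5 hr beforehand in low-serum, charcoal-stripped medium.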

[10] = qHTS assay to identify small molecule agonists of the RXR signaling pathway - cell viability counter screen (AID 1159529);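 further: HEK 293T cells carrying an RXR-alpha UAS beta-lactamase reporter; nearly all actives have a fitted effect of over 50% in size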
How it was run: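 Viability read-out for the RXR-alpha agonist qHTS: luminescent CellTiter-Glo signal after 30 min at RT. HEK 293T bla reporter cells, 2% charcoal-stripped FBS, 16 hr compound incubation; tetraoctyl ammonium bromide as cytotoxic control.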

[11] = qHTS assay to identify small molecule antagonists of the retinoid acid receptor (RAR) signaling pathway - cell viability counter screen (AID 1159551); further: nearly all actives have a fitted effect of over 35% in size
How it was run: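 C3RL4 RARE-luciferase cells, 1,000/well, incubated overnight, then dosed with compound plus 1 uM retinol (final). After 6 hr at 37 C, viability read by CellTiter-Glo ATP luminescence following 30 min at room temperature.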

[12] = qHTS assay to identify small molecule antagonists of the retinoic acid receptor (RAR) signaling pathway (AID 1159552; further: nearly all actives have a fitted effect of over 50% in size)
How it was run: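 Using a RARE-driven luciferase construct in C3RL4 cells, retinol at 1 uM final provided the agonist stimulus while compounds were co-applied. After 6 hours at 37 C, luminescence was recorded to flag inhibitors of retinol signaling.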

[13] = qHTS assay to identify small molecule agonists of the retinoic acid receptor (RAR) signaling pathway (AID 1159553); details: C3RL4 RARE luciferase reporter, agonist, 6 h; activation: at 73.3 µM (top of the series); further: potency means the concentration at half of the fitted maximal effect
How it was run: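 C3RL4 RARE-luciferase cells were seeded at 1,000/well and grown overnight at 37 C, then exposed to compounds for 6 hr at 37 C, 5% CO2. Luciferase reagent was added and luminescence was read after 30 min at room temperature.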

[14] = qHTS assay to identify small molecule antagonists of the estrogen related receptor (ERR) signaling pathway from Tox21 library - cell viability counter screen (AID 1224834); further: nearly all actives have a fitted effect of over 30% in size
How it was run: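 ERR reporter cells, 2,000 per well, rested 6 h, then exposed to compound in DMSO for 17.5 hours at 37 C. Viability read as fluorescence after 30 min with CellTiter-Fluor.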

[15] = molecular target: Luciferin 4-monooxygenase (Photinus pyralis) (UniProt P08659); assay: qHTS assay to identify small molecule inhibitors of firefly luciferase (AID 1224835); further: nearly all actives have a fitted effect of over 25% in size
Sequence of Luciferin 4-monooxygenase (Photinus pyralis) (P08659 whole entry, looked up): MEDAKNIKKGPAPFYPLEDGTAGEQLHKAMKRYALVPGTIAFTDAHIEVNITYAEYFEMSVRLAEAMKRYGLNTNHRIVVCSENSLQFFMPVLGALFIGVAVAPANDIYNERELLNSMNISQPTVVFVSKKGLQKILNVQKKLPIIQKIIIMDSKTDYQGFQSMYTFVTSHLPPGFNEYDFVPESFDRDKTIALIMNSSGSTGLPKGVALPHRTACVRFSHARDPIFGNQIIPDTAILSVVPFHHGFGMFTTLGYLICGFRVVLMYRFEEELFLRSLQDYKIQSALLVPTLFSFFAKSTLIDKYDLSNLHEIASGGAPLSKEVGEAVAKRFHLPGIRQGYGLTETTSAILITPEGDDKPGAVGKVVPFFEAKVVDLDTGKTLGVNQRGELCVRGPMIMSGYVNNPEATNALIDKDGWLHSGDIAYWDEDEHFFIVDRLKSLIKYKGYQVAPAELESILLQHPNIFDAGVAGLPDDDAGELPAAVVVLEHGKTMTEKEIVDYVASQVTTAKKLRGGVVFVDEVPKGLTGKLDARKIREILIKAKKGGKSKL
How it was run: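 Inhibition of purified Photinus luciferase is measured by luminescence. Substrate levels (D-luciferin, ATP) sit at their KM values. Each compound is tested in a concentration series.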

[16] = qHTS assay to identify small molecule agonists of the constitutive androstane receptor (CAR) signaling pathway - cell viability counter screen (AID 1224836); further: nearly all actives have a fitted effect of over 45% in size
How it was run: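 Multiplexed viability check: HepG2-CYP2B6-hCAR cells, 15-point compound dosing, 0.75 uM PK11195 final, 23 h at 37 C, CellTiter-Fluor fluorescence.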

[17] = qHTS assay to identify small molecule antagonists of the constitutive androstane receptor (CAR) signaling pathway - cell viability counter screen (AID 1224837); further: nearly all actives have a fitted effect of over 45% in size
How it was run: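 HepG2 cells stably carrying hCAR and CYP2B6-2.2kb reporter, stimulated with 50 nM CITCO and compounds at 15 concentrations for 23 h at 37 C. Viability measured by CellTiter-Fluor fluorescence.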

[18] = qHTS assay to identify small molecule agonists of the vitamin D receptor (VDR) signaling pathway - cell viability counter screen (AID 743224); further: nearly all actives have a fitted effect of over 50% in size
How it was run: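 VDR-bla cells, 4 h after plating, exposed to compounds for 16 h at 37C; viability then read in the same wells as CellTiter-Glo luminescence after 30 min at room temperature, following the bla FRET read.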

[19] = molecular target: Nuclear receptor subfamily 1 group I member 3 (Homo sapiens) (UniProt Q14994); assay: qHTS assay to identify small molecule antagonists of the constitutive androstane receptor (CAR) signaling pathway (AID 1224838); further: nearly all actives have a fitted effect of over 40% in size
Sequence of Nuclear receptor subfamily 1 group I member 3 (Homo sapiens) (Q14994 whole entry, looked up): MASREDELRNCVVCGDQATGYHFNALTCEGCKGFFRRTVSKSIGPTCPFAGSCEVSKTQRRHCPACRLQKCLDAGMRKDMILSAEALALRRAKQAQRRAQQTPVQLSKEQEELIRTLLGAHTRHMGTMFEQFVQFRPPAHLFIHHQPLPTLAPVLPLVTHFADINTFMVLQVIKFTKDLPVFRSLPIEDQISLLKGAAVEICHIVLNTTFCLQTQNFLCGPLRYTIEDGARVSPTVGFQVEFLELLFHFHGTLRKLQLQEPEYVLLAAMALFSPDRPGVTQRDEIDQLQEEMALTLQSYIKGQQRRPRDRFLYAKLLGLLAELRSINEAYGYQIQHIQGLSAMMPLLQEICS
How it was run: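 HepG2 cells stably carrying hCAR and a CYP2B6-2.2kb luciferase reporter, seeded 4 hrs before compound (15 concentrations). Stimulated with 50 nM CITCO for 24 hr at 37 C. ONE-Glo luminescence read after 30 min at room temperature.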

[20] = qHTS assay to identify small molecule agonists of the endoplasmic reticulum stress response signaling pathway - cell viability counter screen (AID 1159517; calls by dose curve)
How it was run: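 Cells, HeLa ESRE-bla; density, 1,500/well; dosing, 5 hr at 37 C, 5% CO2; readout, CellTiter-Glo luminescence after 30 min RT.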

| SMILES | outcome [1] | outcome [2] | outcome [3] | outcome [4] | outcome [5] | outcome [6] | outcome [7] | outcome [8] | Potency [9] | outcome [10] | outcome [11] | Potency [12] | Potency [13] | Potency [14] | Potency [15] | outcome [16] | Potency [17] | outcome [18] | Potency [19] | outcome [20] |
| --- | --- | --- | --- | --- | --- | --- | --- | --- | --- | --- | --- | --- | --- | --- | --- | --- | --- | --- | --- | --- |
| Nc1ccc(S(=O)(=O)NC(=O)c2ccccc2)cc1 | inactive | inactive | inactive | inactive | inactive | inactive | inactive | inactive | inactive | inactive | inactive | inactive | inactive | inactive | inactive | inactive | inactive |  |  |  |
| O=S(=O)(O)CCO | inactive | inactive | inactive | inactive | inactive | inactive | inactive | inactive | inactive | inactive | inactive | inactive | inactive |  | inactive | inactive | inactive | inactive |  |  |
| CCCCC(CC)COC(=O)c1ccccc1 (centres undefined) | inactive | inactive | inactive | inactive | inactive | inactive | inactive | inactive | inactive |  | inactive | inactive | inactive | inactive | inactive | inactive | inactive | inactive | inactive |  |
| O=CN1CCOCC1 | inactive | inactive | inactive | inactive | inactive | inactive | inactive | inactive | inactive | inactive | inactive | inactive | inactive | inactive | inactive |  | inactive | inactive |  |  |
| Nc1ccc(C(=O)OCC(O)CO)cc1 (centres undefined) |  | inactive | inactive | inactive | inactive |  | inactive | inactive | inactive |  | inactive | inactive | inactive | inactive | inactive | inactive | inactive | inactive |  |  |
| Cc1cccc(Nc2ccncc2S(=O)(=O)NC(=O)NC(C)C)c1 | inactive | inactive | inactive | inactive |  |  | inactive | inactive | inactive | inactive | inactive | inactive | inactive |  | inactive | inactive |  | inactive |  | inactive |
| CC(=O)c1ccc(OCC(=O)N2CCCCC2)cc1 | inactive |  | inactive | inactive | inactive | inactive | inactive | inactive | inactive | inactive | inactive | inactive | 13.3 µM (active) |  |  | inactive | inactive | inactive | inactive | inactive |
| O=C1OC(=O)c2ccccc21 |  |  | inactive | inactive | inactive | inactive | inactive | inactive | inactive | inactive | inactive | inactive | inactive | inactive | inactive | inactive |  | inactive |  | inactive |
| CCN(CC)C(=O)C1CN2CCc3cc(OC)c(OC)cc3C2CC1OC(C)=O (centres undefined) | inactive |  | inactive | inactive | inactive |  | inactive | inactive | inactive | inactive | inactive | inactive | inactive | inactive | inactive | inactive | inactive | inactive |  | inactive |
| C[C@H]1O[C@H](O[C@H]2[C@H](O)[C@@H](O)[C@@H](O[C@H]3[C@H](O)[C@@H](O)[C@H](O)O[C@@H]3CO)O[C@@H]2CO)[C@H](O)[C@@H](O)[C@@H]1N[C@H]1C=C(CO)[C@@H](O)[C@H](O)[C@H]1O | inactive |  | inactive | inactive | inactive |  | inactive | inactive | inactive | inactive | inactive | inactive | inactive | inactive | inactive | inactive | inactive | inactive |  | inactive |
| c1ccccc1 | inactive |  | inactive | inactive | inactive | inactive | inactive | inactive | inactive | inactive | inactive | inactive | inactive | inactive | inactive | inactive | inactive | inactive |  | inactive |

From PubChem BioAssay (Tox21)
